Compound activity as filed in PubChem.
CBFb-RUNX1 inh – inhibitors of human CBF-beta and RUNX1 interaction; 230,000 tested, under 10 active; AID 1477; AlphaScreen CBFb-His/RUNX1-biotin binding, biochemical; Q01196+Q13951; Potency, µM (series often up to 59.8 µM), for inactives: top-dose activity, negative = inhibition, most hits filed as inhibitors; note: % of control where 0% means no effect
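Read-out: AlphaScreen. Format: His-CBF-beta with biotinylated RUNX1 (30 nM each) preincubated 20 min, compound 15 min, Ni-chelate plus streptavidin beads 90 min; room temperature throughout.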
HttQ103 aggreg – mutant huntingtin aggregation inhibition; PC12 HttQ103-GFP aggregates, Acumen cytometry, 40 h; Potency, µM (series often up to 46.1 µM), inactives show top-dose activity change, negative = inhibition, most hits filed as inhibitors; actives 1.1% (n = 220,000); note: potency is the fitted concentration of half-maximal effect; % is set by controls: 0 for no effect and ±100 for the full control effect; nearly all actives have a fitted effect of over 60% in size
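PC12 cells with ecdysone-inducible HTT exon1 Q103-GFP, induced by 100 nM tebufenozide, given compounds in a concentration series. GFP aggregates (1–25 um, 6 SD above background) counted in lysates by laser-scanning cytometry, 488 nm excitation.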
ALDH1A1 block – blocks purified human ALDH1A1 activity. P00352. Purified ALDH1A1, NADH fluorescence, propionaldehyde substrate. Potency, µM (titrated, usually from 75.3 µM), for inactives: at the highest dose activity, negative = inhibition, hits mostly inhibitors. actives 7.3% (n = 220,000). AID 1030; active = well fitted inhibition curve with a large enough effect, not every such curve was filed as active; inconclusive = small, poorly fitted or top-dose-only effect, or another doubt; inactive = no such curve, though single readings can be large or run the other way;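 note: potency is the fitted concentration of half-maximal effect; plate controls were no enzyme wells and a reference inhibitor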
Target sequence (P00352 whole entry, looked up): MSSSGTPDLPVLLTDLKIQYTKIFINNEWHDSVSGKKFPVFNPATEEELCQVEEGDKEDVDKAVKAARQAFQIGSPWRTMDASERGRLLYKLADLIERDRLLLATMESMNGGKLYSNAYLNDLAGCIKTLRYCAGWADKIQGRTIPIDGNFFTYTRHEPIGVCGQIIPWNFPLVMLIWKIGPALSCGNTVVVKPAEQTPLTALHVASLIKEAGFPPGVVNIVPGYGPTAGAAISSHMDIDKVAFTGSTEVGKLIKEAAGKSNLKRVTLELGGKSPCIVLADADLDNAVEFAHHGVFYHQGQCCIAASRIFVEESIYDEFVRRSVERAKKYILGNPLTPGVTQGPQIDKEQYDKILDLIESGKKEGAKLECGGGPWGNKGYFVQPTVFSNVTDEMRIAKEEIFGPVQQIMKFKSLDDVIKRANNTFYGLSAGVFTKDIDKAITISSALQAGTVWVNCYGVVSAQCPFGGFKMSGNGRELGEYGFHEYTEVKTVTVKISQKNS
HTT ATP protect – protects HTT-Q103 PC12 cells, measured by ATP. PC12 HTT-Q103 induced, cytoprotection, ATP luminescence, 40 h. Potency, µM (series often up to 56.4 µM), for the others: cytoprotection (ATP increase), most hits filed as activators. actives 0.14% (n = 230,000). AID 1471; note: potency is the fitted concentration of half-maximal effect; % of control where 0% means no effect; nearly all actives have a fitted effect of over 45% in size
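Readout: ATPlite luminescence (ATP level). Model: stable PC12, inducible Htt exon1 Q103-GFP. Inducer: tebufenozide, 100 nM final. Compounds: dose series. No G418 in medium.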
HPGD inh – inhibitors of human 15-hydroxyprostaglandin dehydrogenase (HPGD). Potency, µM, for the others: at the top dose activity change, negative = inhibition, hits mostly inhibitors. P15428. purified HPGD, NADH fluorescence kinetic, PGE2 substrate. actives 4.3% (n = 150,000). AID 894; active = well fitted inhibition curve with a large enough effect, not every such curve was filed as active; inconclusive = small, poorly fitted or top-dose-only effect, or another doubt; inactive = no such curve, though single readings can be large or run the other way; note: potency is the fitted concentration of half-maximal effect; % is set by controls: 0 for no effect and ±100 for the full control effect
Target sequence (P15428 whole entry, looked up): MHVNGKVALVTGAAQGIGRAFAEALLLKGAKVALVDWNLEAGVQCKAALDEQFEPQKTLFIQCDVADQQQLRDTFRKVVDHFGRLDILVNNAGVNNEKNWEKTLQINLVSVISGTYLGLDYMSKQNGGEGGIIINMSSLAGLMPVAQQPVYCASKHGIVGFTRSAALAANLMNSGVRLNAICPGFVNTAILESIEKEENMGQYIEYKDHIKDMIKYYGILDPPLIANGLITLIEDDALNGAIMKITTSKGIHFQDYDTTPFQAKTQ
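NADH formation kinetics: reaction with 30 uM PGE2 and 1 mM NAD+ (final), 20 nM enzyme, Tris-HCl pH 8 with Tween 20, after 15 min compound preincubation at room temperature. Fluorescence change, last versus first of five reads.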
PNC inhibitor – inhibitors of perinucleolar compartment assembly; actives 3.1% (n = 140,000); activity change (PNC), negative = inhibition, % at 10 µM; AID 2417; PC3M PTB-GFP, PNC prevalence imaging, 16 h; active compounds read low;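 active = readout at or below -70, meaning at least 70% loss of cells showing the perinucleolar compartment, a nuclear body marking cancer cells; inconclusive = readout between -30 and a set limit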;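 note: plate controls were DMSO wells for no effect and camptothecin positive control wells for full effect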
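Compounds are pinned in duplicate onto adhered PC3M cells stably expressing GFP-tagged PTB and incubated 16 h at 37 C. Cells are then fixed, nuclei stained with Hoechst, and PNC-positive cells counted.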
* marks the source's active call; other numbers are inactive results; ? = inconclusive; . = not tested or not shown; [ ] = remark or other dose. This is a sample that favours compounds with a hit; in the whole collection about 11% have one here. Unless noted, calls come from the whole dose curve; as a rule, active = well fitted curve in the direction sought with a large enough effect; inconclusive = small, poorly fitted or top-dose-only effect, or another doubt; inactive = no such curve, though single readings can be large; an effect the other way counts as inactive or inconclusive.

SMILES	CBFb-RUNX1 inh	HttQ103 aggreg	ALDH1A1 block	HTT ATP protect	HPGD inh	PNC inhibitor
COc1ccc(-n2c(C)cc(-c3csc(N)n3)c2C)cc1	-5%	1%	25µM*	1%[1.9 µM]	-12%	23
Cc1nc2ccccn2c1-c1csc(NCc2ccco2)n1	-15%	5.6µM*	22µM*	16%	?	15
CC(=O)Nc1ccc(C(=O)NC(CC(=O)O)c2ccc(Cl)cc2)cc1 (stereo not drawn)	-1%	10%	-13%	-11%	-13%	-4
CCOC(=O)C1CCN(C(=O)COc2ccc(Cl)cc2Cl)CC1	11%	18%	-1%	-5%	-1%	-7
O=S(=O)(c1cnccc1N1CCN(/N=C/c2ccccc2)CC1)N1CCCCC1	1%	15%	7%	-32%	-10%	-1
C[C@@H]1CC[C@H]2C(=O)O[C@H](CN=[N+]=[N-])CN2[C@@H]1c1ccc(Br)cc1	10%[13.1 µM]	.	?	-33%[10 µM]	.	.
Cc1cc(=O)[nH]c(SCC(=O)Nc2cccc3ccccc23)c1C#N	11%	3.2µM*	?	20%	?	18
CC1=C(C(=O)Nc2ccc(F)c(F)c2)C(c2cccs2)NC(=S)N1 (stereo not drawn)	3%	-2%	0.63µM*	-13%[10 µM]	-6%	-17
CCOc1ccc(OCC)c(NC(=O)c2ccc(CNc3c(N4CCOCC4)c(=O)c3=O)cc2)c1	-3%	?	-5%	3.2µM*	-26%	?
COc1cc(C(=O)NCCc2cn3ccccc3n2)cc(OC)c1OC	3%	-2%	8%	-10%	-2%	-4
CC(C)C(=O)N1CCN(c2ccc([N+](=O)[O-])c(NC(C)c3ccccc3)c2)CC1 (stereo not drawn)	?	-8%	22µM*	5%[10 µM]	-18%	-2
Cc1ccc(CN2C(=O)C(C)(C)Oc3ccc(C(=O)N4CCCCC4)cc32)cc1	-1%	-9%	4%	-5%[10 µM]	32µM*	0
CCSC1=C(C#N)C(c2ccc3c(c2)OCO3)C2=C(CCCC2=O)N1 (stereo not drawn)	-8%	?	?	7%	14µM*	1
Nc1cc(=O)[nH]c(SCC(=O)Nc2ccc(S(=O)(=O)N3CCCCC3)cc2)n1	-14%	10%[9.22 µM]	19µM*	4%[10 µM]	.	.
O=C(CSc1nc(-c2ccco2)cc(C(F)(F)F)n1)N1CCN(c2ccc(Cl)cc2)CC1	2%	-27%	-10%	-16%[10 µM]	-22%	-27
COc1ccccc1C(=O)NC(=S)N1CCCc2ccccc21	-3%	-6%	3.2µM*	12%	8.9µM*	-11
CC1(C)COC(c2ccc(F)c([N+](=O)[O-])c2)=N1	4%	35µM*	2%	17%[10 µM]	-9%	-14
C[C@@H](C(=O)O)c1ccc(C(=O)c2ccccc2)s1	8%[21.7 µM]	-5%[20.6 µM]	-16%[20.9 µM]	-146%[17.1 µM]	14µM*	.
Cc1ccc(C(=O)Nc2cccc(C(=O)NCc3ccccc3)c2)cc1	7%	-6%	0%	6%[10 µM]	-17%	29
C=CC1=C(C)C2=NC1=CC1=NC(=CC3=NC(=CC4=NC(=C2)C(C)=C4CCC(=O)O)C(CCC(=O)O)=C3C)C(C=C)=C1C.[Zn]	?	.	?	-35%[1.9 µM]	?	.
O=C(NCCN1CCN(Cc2ccccc2)CC1)C1c2ccccc2C(=O)N2CCc3ccccc3C12 (stereo not drawn)	-3%	-11%	9%	-8%	0%	90
COc1ccc(OC)c(C2CC(=O)c3c([nH]c(C(=O)OCC4CCCO4)c3C)C2)c1 (stereo not drawn)	9%	-15%	?	4%[10 µM]	-1%	-15
Cc1cc(C=C2C(=O)c3ccccc3C2=O)c(C)n1-c1ccc(C(=O)O)cc1	3%	10%[9.22 µM]	5.6µM*	25%[10 µM]	.	.
Cc1cc([N+](=O)[O-])nn1CC(=O)NNC(=S)Nc1ccc([N+](=O)[O-])cc1	-12%	10%	22µM*	4%	-20%	46
O=C(O)/C=C/C(=O)N(CC1CCCO1)C1CC(=O)N(c2c(Cl)cccc2Cl)C1=O (stereo not drawn)	2%	19%[9.22 µM]	.	16%[10 µM]	.	.
SMILES	CBFb-RUNX1 inh	HttQ103 aggreg	ALDH1A1 block	HTT ATP protect	HPGD inh	PNC inhibitor
Cc1c(CN(C)C)c2c(n1Cc1ccccc1)C(=O)c1ccc(Br)cc1-2	?	-20%	10µM*	-75%	-4%	-10
O=C(Nc1ccc(Cl)cc1)N(CCCN1CCOCC1)Cc1cccs1	-6%	0%	-9%	10%	-4%	5
O=c1[nH]cnc2c([N+](=O)[O-])cccc12	4%	-6%	1%	-11%	-9%	18
O=S(=O)(N/N=C\c1ccc(-c2ccccc2Cl)o1)c1ccccc1	4%	-19%	-2%	2%[1.9 µM]	16µM*	?
COc1ccc(-n2c(O)c(/C=N/NS(=O)(=O)c3ccc(C)cc3)c3ccccc3c2=O)cc1OC	3%	?	?	15%[10 µM]	-16%	-24
CCCN(CC1CCCO1)C(=O)CCc1nnc(-c2cc(C)on2)o1 (stereo not drawn)	5%	-2%[9.22 µM]	2%	4%[10 µM]	.	.
CCCC[C@@H]1C[C@H]1C(NC(=O)c1cccnc1)c1ccc(-c2ccccc2)cc1 (stereo partly drawn)	7%	.	0%	-71%	-11%	.
O=C(O)/C(Cc1ccc([N+](=O)[O-])cc1)=N/O	.	.	0%[13.5 µM]	5%[10 µM]	-7%	.
COc1ccc(Oc2cc(C)nc(Cl)n2)nn1	0%	?	8.9µM*	-11%	.	.
COc1cccc(-c2nccc(NCc3ccccc3)n2)c1	.	.	?	-46%	.	.
CCC/C=C1\CCCOC(C(=O)NCc2ccccc2)(C(F)(F)F)C1 (stereo not drawn)	10%	.	.	.	.	.
O=S(=O)(c1ccc(Cl)cc1)N(CCCN1CCOCC1)Cc1cccs1	-9%	-5%	13µM*	-35%	.	.
CCn1c(=O)c([N+](=O)[O-])c(NCCc2ccc(OC)c(OC)c2)c2ccccc21	3%	6%	14µM*	13%[10 µM]	8.9µM*	12
CC(C)C1COc2cc3oc(=O)ccc3cc2O1 (stereo not drawn)	18%	.	?	-17%	?	.
CCCCCCCCCCCCC1CO1 (stereo not drawn)	11%[21.7 µM]	.	22%	-7%	-2%	.
c1ccc(C2=Nn3c(nnc3-c3cccnc3)SC2)cc1	-1%	20%	15%	-25%[0.074 µM]	-9%	-16
Cc1c(NC(=O)c2cccc(NS(C)(=O)=O)c2)c(=O)n(-c2ccccc2)n1C	5%	1µM*	.	8%[10 µM]	.	.
COc1ccc(CCNc2c3ccccc3nc3ccccc23)cc1OC	0%	11%[9.22 µM]	.	-12%[10 µM]	.	.
Cc1ccc(NC(=O)c2ccc3c(c2)C(=O)N(CC2CCCO2)C3=O)cc1C (stereo not drawn)	5%	4%[9.22 µM]	3.2µM*	7%[10 µM]	.	.
CC1Cc2ccccc2N1C(=O)CN(C)S(=O)(=O)c1cccc2cccnc12 (stereo not drawn)	0%	0.032µM*	-11%	-18%	-4%	18
COc1cc(O)c(C(=O)/C=C/c2ccc(OC)c(O)c2)c(OC)c1	3%	.	14µM*	-97%	7.9µM*	.
CCN(Cc1ccccc1)C(=O)C1CCC(CNc2c(N3CCOCC3)c(=O)c2=O)CC1 (stereo not drawn)	2%	-9%	0%	-14%	25µM*	32
O=C(O)COc1ccc(CCNS(=O)(=O)c2ccccc2)s1	.	-4%	.	-42%	.	.
Cc1ccccc1NC(=O)C(=O)N/N=C/c1cccc(Br)c1	-1%	6%	17%	.	-4%	-114*
O=C(NCc1ccccc1)[C@]1(C(F)(F)F)C[C@H](CCC2CCCCC2)CCCO1	-1%	.	.	.	.	.
